The supplement of paper PMC9694430

What was measured:
Experiment in all cases: thermal shift delta Tm vs DMSO control; higher = stronger stabilization (binding)
Conditions in all cases: 12.5 µM; protein concentration 2 µM
LOC_OS04G57630-cb004 = system: LOC_OS04G57630-cb004
Method in brief: (§1)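 Purified, E. coli-expressed rice kinase domain constructs were tested by differential scanning fluorimetry in 96-well plates: 19.5 μl of 2 μM kinase in 100 mM potassium phosphate pH 7.5, 150 mM NaCl, 10% glycerol, 5 × SYPRO Orange, plus compound in DMSO. Fluorescence was read from 25°C to 95°C at 0.05°C/s. Melting temperatures came from Boltzmann fits, and the shift is the triplicate mean relative to protein with DMSO alone.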

LOC_OS05G07850-cb002 = system: LOC_OS05G07850-cb002
Method in brief: as §1

LOC_OS05G16824-cb004 = system: LOC_OS05G16824-cb004
Method in brief: as §1

LOC_OS05G28520-cb001 = system: LOC_OS05G28520-cb001
Method in brief: as §1

LOC_OS05G30820-cb001 = system: LOC_OS05G30820-cb001
Method in brief: as §1

LOC_OS05G43570-cb004 = system: LOC_OS05G43570-cb004
Method in brief: as §1

LOC_OS06G16330-cb003 = system: LOC_OS06G16330-cb003
Chain of LOC_OS06G16330-cb003 (as listed by the source): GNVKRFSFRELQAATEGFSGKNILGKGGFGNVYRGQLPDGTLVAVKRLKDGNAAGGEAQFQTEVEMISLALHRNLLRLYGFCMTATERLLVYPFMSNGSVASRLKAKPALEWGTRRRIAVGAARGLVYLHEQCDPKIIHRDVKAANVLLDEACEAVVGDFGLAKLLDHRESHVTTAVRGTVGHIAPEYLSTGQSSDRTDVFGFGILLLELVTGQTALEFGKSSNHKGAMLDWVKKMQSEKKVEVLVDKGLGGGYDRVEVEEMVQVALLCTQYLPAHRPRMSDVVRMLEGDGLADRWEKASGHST
Method in brief: as §1

LOC_OS06G22820-cb001 = system: T1, LOC_OS06G22820-cb001
T1 sequence (whole entry): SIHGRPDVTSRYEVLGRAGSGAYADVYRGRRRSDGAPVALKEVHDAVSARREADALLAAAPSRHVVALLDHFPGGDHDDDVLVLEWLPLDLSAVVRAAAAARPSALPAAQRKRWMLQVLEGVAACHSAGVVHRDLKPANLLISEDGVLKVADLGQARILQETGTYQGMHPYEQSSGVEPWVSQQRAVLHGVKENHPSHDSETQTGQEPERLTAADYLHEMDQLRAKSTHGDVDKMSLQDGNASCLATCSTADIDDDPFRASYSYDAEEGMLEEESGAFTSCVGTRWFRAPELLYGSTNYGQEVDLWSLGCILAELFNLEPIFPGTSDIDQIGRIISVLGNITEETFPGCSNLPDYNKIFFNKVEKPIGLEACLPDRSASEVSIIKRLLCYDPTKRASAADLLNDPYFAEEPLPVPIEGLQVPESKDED
Method in brief: as §1

LOC_OS07G06570-cb004 = system: LOC_OS07G06570-cb004
Method in brief: as §1

LOC_OS07G07230-cb001 = system: LOC_OS07G07230-cb001
Method in brief: as §1

Compound	thermal shift delta Tm (LOC_OS04G57630-cb004) [°C]	thermal shift delta Tm (LOC_OS05G07850-cb002) [°C]	thermal shift delta Tm (LOC_OS05G16824-cb004) [°C]	thermal shift delta Tm (LOC_OS05G28520-cb001) [°C]	thermal shift delta Tm (LOC_OS05G30820-cb001) [°C]	thermal shift delta Tm (LOC_OS05G43570-cb004) [°C]	thermal shift delta Tm (LOC_OS06G16330-cb003) [°C]	thermal shift delta Tm (LOC_OS06G22820-cb001) [°C]	thermal shift delta Tm (LOC_OS07G06570-cb004) [°C]	thermal shift delta Tm (LOC_OS07G07230-cb001) [°C]
COc1cc2ncnc(Nc3ccc(F)c(Cl)c3)c2cc1NC(=O)/C=C/CN1CCCCC1	0.99	0.3	-1.53	1.09	0.67	1.72	0.01	1.31	1.37	0.21
COc1cc2nccc(Oc3ccc(NC(=O)C4(C(=O)Nc5ccc(F)cc5)CC4)cc3)c2cc1OC	2.62	12.8	3.14	7.75	0.54	0.51	5.17	1.2	0.82	0.35
COc1ncc(-c2ccc3nccc(-c4ccnnc4)c3c2)cc1NS(=O)(=O)c1ccc(F)cc1F	0.93	6.11	2.11	0.26	0.47	0.73	2.61	0.6	0.86	-0.21
COc1ccc2[nH]cc(/C=C3\C(=O)Nc4ccc(NC(=O)CCN5CCCCC5)cc43)c2c1	0.69	8.06	4.33	0.72	0.68	0.6	2.98	0.74	1.1	0.33
OC(c1cc(-c2ccc(Cl)cc2)nc2ccccc12)C1CCCCN1 (stereo not given) [Vacquinol-1]	0.38	3.49	1.23	0.66	0.43	0.64	0.55	0.46	0.14	-0.36
CN1CCCN(C(=O)c2cccc(-c3ccc(/C=C4/C(=O)Nc5ccc(Cl)cc54)o3)c2)CC1	2.23	6.78	4.08	1.14	0.63	0.58	1.36	0.37	2.41	0.77
CC(C)CCN1c2nc(Nc3cc(F)c(O)c(F)c3)ncc2N(C)C(=O)C1C (stereo not given)	1.73	7.46	8.92	1	1.42	0.53	3.47	1.8	3.6	0.37
CCCS(=O)(=O)Nc1ccc(F)c(C(=O)c2c[nH]c3ncc(Cl)cc23)c1F	0.51	5.57	2.36	1.71	0.75	0.29	1.64	0.42	0.7	-0.02
O=C(O[C@@H]1Cc2c(O)cc(O)cc2O[C@@H]1c1cc(O)c(O)c(O)c1)c1cc(O)c(O)c(O)c1 [(-)-Epigallocatechin Gallate]	0.03	-2.62	-0.59	0.94	0.74	1.57	0.52	1.84	-0.75	0.18
Nc1ncc(-c2ccnc(Nc3ccncc3)n2)c(CC2CC2)n1	0.81	7.15	0.92	0.45	0.44	0.4	3.58	0.78	1.03	-0.19
Oc1cc(O)cc(/C=C/c2ccc(O)c(O)c2)c1 [Piceatannol]	0.71	2.79	-0.53	1.37	0.74	0.72	1.4	0.94	0.43	0.27
CCOc1cc2ncc(C#N)c(Nc3ccc(OCc4ccccn4)c(Cl)c3)c2cc1NC(=O)/C=C/CN(C)C [Neratinib (HKI-272)]	1.3	2.1	-0.55	0.73	0.56	0.35	0.45	0.9	1.96	0.81
COC(=O)N[C@@H](C)CNc1nccc(-c2cn(C(C)C)nc2-c2cc(Cl)cc(NS(C)(=O)=O)c2F)n1 [Encorafenib (LGX818)]	-0.17	5.07	-3.57	0.85	0.58	0.22	1.92	0.46	1.58	0.67
Cc1cc(Nc2cc(N3CCN(C)CC3)nc(/C=C/c3ccccc3)n2)n[nH]1 [ENMD-2076 L-(+)-Tartaric acid]	4.1	11.2	10.9	5.68	1.55	0.7	5.83	0.62	1.73	0.39
COc1cc(N2CCN(C)CC2)ccc1Nc1nccc(-c2cn(C)c3cnccc23)n1	0.55	11.8	-3.65	0.25	0.38	0.32	5.31	0.11	1.53	0.44
Cc1cc(Nc2ncnc3ccc(NC4=NC(C)(C)CO4)cc23)ccc1Oc1ccn2ncnc2c1 [Irbinitinib (ARRY-380, ONT-380)]	0.3	0.8	-0.96	0.07	0.07	0.33	-0.51	0.49	1.27	0.02
CN(C)C/C=C/C(=O)Nc1ccc(C(=O)Nc2cccc(Nc3ncc(Cl)c(-c4c[nH]c5ccccc45)n3)c2)cc1	2.1	11.2	11.9	4.57	5.85	1.59	11.2	0.86	1.53	0.68
C[C@@H](Oc1ccc2[nH]nc(/C=C/c3cnn(CCO)c3)c2c1)c1c(Cl)cncc1Cl	8.94	16	12.1	1.22	6.07	0.92	15.1	-0.35	0.87	0.66
O=C(c1ccc(Nc2nccc(-c3cc4ccccc4s3)n2)cc1)N1CCC(N2CCCC2)CC1 [IKK-16 (IKK Inhibitor VII)]	5.63	15.2	7.99	1.89	0.77	-0.31	9.02	0.14	0.72	0.03

Compound	thermal shift delta Tm (LOC_OS04G57630-cb004) [°C]	thermal shift delta Tm (LOC_OS05G07850-cb002) [°C]	thermal shift delta Tm (LOC_OS05G16824-cb004) [°C]	thermal shift delta Tm (LOC_OS05G28520-cb001) [°C]	thermal shift delta Tm (LOC_OS05G30820-cb001) [°C]	thermal shift delta Tm (LOC_OS05G43570-cb004) [°C]	thermal shift delta Tm (LOC_OS06G16330-cb003) [°C]	thermal shift delta Tm (LOC_OS06G22820-cb001) [°C]	thermal shift delta Tm (LOC_OS07G06570-cb004) [°C]	thermal shift delta Tm (LOC_OS07G07230-cb001) [°C]
O=c1c(O)c(-c2cc(O)c(O)c(O)c2)oc2cc(O)cc(O)c12 [Myricetin]	0.92	4.43	1.57	0.55	0.97	1.55	6.62	1.33	-1.03	0.47
CCn1c2ccccc2c2cc(Nc3ccnc(NCCCN4CCOCC4)n3)ccc21	0.23	3.68	-1.41	0.55	0.41	0.2	0.02	0.32	1.17	0.72
N#CC(=C(/N)Sc1ccccc1N)/C(C#N)=C(\N)Sc1ccccc1N	-0.53	-1.4	-1.67	1.16	0.39	0.33	1.2	1.19	-0.22	0.58
CCc1cncnc1N1CCN(Cc2nc3ccc(C(F)(F)F)cc3[nH]2)CC1	-0.2	-0.11	-2.67	-0.08	0.66	0.46	0.02	0.76	0.84	-0.27
Cc1nc2ccc(-n3ncc(C(=O)c4cc5ccccc5[nH]4)c3N)cc2[nH]1	-0.26	2.01	0.01	0.51	0.59	0.2	0.87	0.56	-0.34	0.11
COc1cc2ncnc(Nc3ccc(F)c(Cl)c3)c2cc1OCCCN1CCOCC1 [Gefitinib (ZD1839)]	-0.05	9.4	-0.18	0.21	0.41	0.31	2.35	0.63	0.99	0.24
OC1CCC(Oc2cccc3cnc(Nc4ccc5nc[nH]c5c4)nc23)CC1 (stereo not given)	4.38	13.5	18.9	0.67	2.88	1.07	12.4	0.29	1.85	0.34
COc1ccc(-c2cc3c(C)nc(N)nc3n([C@H]3CC[C@H](OCCO)CC3)c2=O)cn1	0.78	0.06	-1.05	0.57	0.75	0.65	-0.03	0.69	1.04	0.01
CCCCNc1ncc2c(-c3ccc(CN4CCN(C)CC4)cc3)cn([C@H]3CC[C@H](O)CC3)c2n1	6.55	11.9	15.5	0.68	1.96	0.44	13.5	0.17	0.92	-0.01
C[C@@H](Oc1cc(-c2cnn(C3CCNCC3)c2)cnc1N)c1c(Cl)ccc(F)c1Cl	3.33	9.7	4.65	0.26	0.39	0.21	10.8	0.95	0.69	0.31
CNS(=O)(=O)C[C@H]1CC[C@H](N(C)c2[nH]cnc3nccc2-3)CC1 [Oclacitinib]	0.5	7.33	-0.02	0.31	0.53	0.33	3.72	0.36	1.6	0.51
Cc1cc(Nc2cc(N)ncn2)c(=O)n2c1C(=O)NC21CCCCC1	0.21	5.64	1.99	-0.15	0.03	0.05	0.4	0.25	0.6	0.71
Cc1cc(Nc2ncnc3ccc(-c4ccc(CNCCS(C)(=O)=O)o4)cc23)ccc1Oc1ccn2ncnc2c1 [HER2-Inhibitor-1]	2.09	6.61	2.73	1.2	0.57	0.41	3.81	0.78	1.57	0.55
Cc1ccccc1CN1C2=NCCN2C(=O)C2=C1CCN(Cc1ccccc1)C2 [TIC10 Analogue]	-0.16	-0.89	-2.52	0.56	0.36	0.33	-0.41	0.74	1.19	0.09
Cc1cn(-c2cc(NC(=O)c3ccc(C)c(Nc4nccc(-c5cnccn5)n4)c3)cc(C(F)(F)F)c2)cn1 [Radotinib]	0.16	-1.11	0.06	0.56	0.41	0.62	-0.09	0.69	1.06	0.23
CC(=O)c1c(C)c2cnc(Nc3ccc(N4CCNCC4)cn3)nc2n(C2CCCC2)c1=O	0.52	5.93	5.52	0.05	0.23	0.31	4.77	-0.1	0.7	0.73
Cc1cc(Nc2cc(N3CCN(C)CC3)nc(Sc3ccc(NC(=O)C4CC4)cc3)n2)n[nH]1 [Tozasertib (VX-680, MK-0457)]	5.53	8.32	15.4	2.06	0.66	0.98	5.98	0.83	0.91	0.6
C=CCc1ccc(O)c(-c2ccc(O)c(CC=C)c2)c1 [Honokiol]	0.34	0.49	1.45	0.24	0.69	0.62	0.47	0.7	0.49	-0.78
C=C(C)[C@@H]1CC[C@]2(C)CC[C@]3(C)[C@H](CC[C@@H]4[C@@]5(C)CC[C@H](O)C(C)(C)[C@@H]5CC[C@]43C)[C@@H]12 [Lupeol]	0.77	0.82	1.84	0.13	0.38	0.49	-2.09	0.12	1.26	0.62
